In PubChem BioAssay (Tox21):
Inconclusive results are not listed. Activity calls are given as the source filed them. Calls come from the whole dose curve; as a rule, active = well fitted cell-killing curve with a large enough effect in the repeat runs; inconclusive = weak or mixed curves, or effect the other way; inactive = flat fitted curve, though single readings scatter.

Assay: qHTS RealTime-Glo MT Cell Viability Assay in HEK293 cells - 16 hour (AID 1224872); note: top concentration of the series differs between compounds; nearly all actives have a fitted effect of over 50% in size
Conditions: RealTime-Glo luminescence; series mostly up to 76.8 µM; activity change, negative = cytotoxicity: at the top concentration
Text: National Center for Advancing Translational Sciences [NCATS]
NIH Chemical Genomics Center [NCGC]
U.S. Environmental Protection Agency [EPA]
National Institutes of Environmental Health Sciences [NIEHS]
National Toxicology Program [NTP]
U.S. Food and Drug Administration [FDA]
Measure of cell viability is critical in the cell-base assay. Analysis of cell viability is necessary for the characterization of cell responses to cytotoxic drugs and environmental stress. A RealTime-Glo MT Cell Viability Assay to monitor cell viability in real time of continues cell culture during 40 hours of compound treatment was used to screen Tox21 10K library compounds in Hek293 cells. The RealTime-Glo MT Cell Viability Assay is a nonlytic, homogeneous, bioluminescent method to measure cell viability in real time using a simple, plate-based method. The assay involves adding NanoLuc luciferase and a cell-permeant prosubstrate to cells in culture. Viable cells reduce the proprietary prosubstrate to generate a substrate for NanoLuc luciferase. This substrate diffuses from cells into the surrounding culture medium, where it is rapidly used by the NanoLuc Enzyme to produce a luminescent signal. The signal correlates with the number of viable cells, making the assay well suited for cytotoxicity studies.
Tox21 Assay Protocol Summary:
The mixture of Hek293 cell suspension and reagents were dispensed at 600cells/6 ul/well in 1536-well tissue culture treated black solid bottom plates using a Multidrop dispenser. After the assay plates were incubated at a 37 C/5% CO2 incubator for 5 hours, 23 nL of compounds dissolved in DMSO, positive and negative controls was transferred to the assay plate by a pintool work station. The plates were incubated at 37 C for 40 hours. The luminescence intensity were measured at 0h, 8h, 16h, 24h, 32h and 40h time points using ViewLux plate reader during compound treatment.
% is set by controls: 0 for no effect and ±100 for the full control effect.

Structure (SMILES) | activity change, negative = cytotoxicity
O=C(O)P(=O)(O)O | 2.98% [at 35.3 µM] (inactive)
CC(C)(Sc1cc(C(C)(C)C)c(O)c(C(C)(C)C)c1)Sc1cc(C(C)(C)C)c(O)c(C(C)(C)C)c1 | 0.391% [at 35.3 µM] (inactive)
O=S(=O)(O)c1ccc(Cl)cc1 | 8.77% (inactive)
Cc1cc(C)c(C)c(C)c1 | 0.0861% (inactive)
O=C1CC2(CCCC2)CC(=O)N1CCNCC1COc2ccccc2O1 (stereo not given) | -2.24% [at 35.3 µM] (inactive)
CN(C)CCc1c[nH]c2ccc(CS(=O)(=O)N3CCCC3)cc12 | -0.667% [at 35.3 µM] (inactive)
C[Si](C)(C)O[Si](O)(O)O | -0.423% (inactive)
Cc1nnc(C(=O)NC(C)(C)c2nc(C(=O)NCc3ccc(F)cc3)c(O)c(=O)n2C)o1 | 13.1% [at 35.3 µM] (inactive)
C=CC(=O)OCCOCCOCC | 13.8% (inactive)
CCO[Si](CC(C)C)(OCC)OCC | 3.19% (inactive)
COc1cc(S(N)(=O)=O)cc(C(=O)O)c1OC | 1.63% [at 35.3 µM] (inactive)
CC1(C)CC(N)CC(C)(C)N1 | 19.1% (inactive)
CCCCCCCCCCCC(C)=O | 6.23% (inactive)
C=COCCCCO | 11.3% (inactive)
CC(C)(C)C(=O)NCCCC(=O)O | 0.447% [at 35.3 µM] (inactive)
CCCCCCCCS(=O)(=O)O | -0.247% (inactive)
CC1(C)S[C@@H]2[C@H](NC(=O)Cc3ccccc3)C(=O)N2[C@H]1C(=O)O (tested in a mixture with another compound) | -0.463% [at 35.3 µM] (inactive)
C/C=C(\C)C=O | 13.4% (inactive)
C=CC(C)(CCC=C(C)C)OC(=O)C(C)C (stereo not given) | 3.11% (inactive)
Cc1nc2ccc(Cl)cc2[nH]1 | 2.77% (inactive)

Structure (SMILES) | activity change, negative = cytotoxicity
CC(=O)Nc1ccc(S(=O)(=O)Nc2cc(C)on2)cc1 | 4.3% [at 35.3 µM] (inactive)
CCN(CC)CC | -12.1% (inactive)
CC(C)C(=O)Nc1cccc(C2CN3CCSC3=N2)c1 (stereo not given) | -7.76% [at 35.3 µM] (inactive)
O=C[C@@H](O)[C@H](O)[C@H](O)CO | -8.66% (inactive)
CC(C)CC(O)Cc1ccccc1 (stereo not given) | 2.57% (inactive)
CCCCN(CCCC)CCCCCCN(CCCC)CCCC | -5.94% (inactive)
C[C@@H]1CCC[C@H](C)N1CCCC(O)(c1ccccc1)c1ccccn1 (stereo not given in full) | 0.608% [at 35.3 µM] (inactive)
CCN1CCN(C(=O)N[C@@H](C(=O)N[C@@H]2C(=O)N3[C@@H]2SC(C)(C)[C@H]3C(=O)O)c2ccccc2)C(=O)C1=O | 2.55% [at 35.3 µM] (inactive)
CNC(C)=O | 6.43% (inactive)
CNC(=O)c1c(I)c(NC(C)=O)c(I)c(C(=O)O)c1I | 7.7% [at 35.3 µM] (inactive)
CC(C)(O)CCCC1=CCC(C=O)CC1 (stereo not given) | -18.1% (inactive)
CCCC(C)C(O)CC (stereo not given) | 10.9% (inactive)
CC(=O)Oc1ccc(C(C)=O)cc1 | -4.19% (inactive)
O=S(=O)(O)CC(O)CCl (stereo not given) | 0.0414% (inactive)
CCCOc1ccc(C(=O)OCCN(CC)CC)cc1N | -7.41% [at 35.3 µM] (inactive)
Cc1ccc(N)nc1 | -1.61% (inactive)
NNC(=O)CCCCC(=O)NN | 0.616% (inactive)
CC(O)C(CO)C(C)O (stereo not given) | 7.51% (inactive)
CSC(=O)c1cccc2nnsc12 | 2.14% (inactive)
CCOc1ccccc1OCCN[C@H](C)Cc1ccc(OC)c(S(N)(=O)=O)c1 | -2.27% [at 35.3 µM] (inactive)
